Compound activity (PubChem)
Only some compounds are listed: those with a hit (about 1.6% of all), similar ones and a draw of the others.
gsp ag: gsp mutant agonism. gsp mutant cells, cAMP HTRF, 30 min. Potency, µM (top dose mostly 76.9 µM), inactives show at the highest dose activation (cAMP increase), most hits filed as activators. 340,000 compounds, 0.13% hits. AID 624287; active = well fitted activation curve with a large enough effect; inconclusive = small, poorly fitted or top-dose-only effect, or another doubt; inactive = no such curve, though single readings can be large or run the other way; cell line not stated here;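 also: phosphodiesterase inhibitor Ro 20-1724 added with compounds to block cAMP breakdown; nearly all actives have a fitted effect of over 60% in size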
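Cells stably selected in G418 were plated at 2000/well, grown 16-24 hr, then given compounds in DMSO with the PDE inhibitor […] (300 uM solution added) for 30 min at 37C; cAMP was read by HTRF.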
gsp antagonist: antagonizes gsp, the McCune-Albright syndrome mutation | 340,000 compounds, 0.4% hits | gsp-mutant cells, cAMP HTRF, 30 min | Potency, µM (doses to about 76.9 µM), for the others: at the top dose activity change, negative = inhibition, most hits filed as inhibitors; calls by dose curve; cell line not stated here;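 also: intracellular cAMP measured with PDE inhibitor Ro 20-1724 present during compound exposure; % is scaled to controls: 0 for no effect and ±100 for the full control effect; nearly all actives have a fitted effect of over 65% in size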
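HTRF cAMP measurement after 30 min RT detection following 30 min, 37C compound treatment alongside […] (added as 300 uM solution) in G418-selected cells seeded at 2000/well and grown 16–24 h.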
FUS yeast rescue: rescues growth of FUS-expressing yeast | S. cerevisiae FUS-expressing, growth rescue, OD600, 24 h | Potency, µM (series often up to 76.6 µM), usual class: activators | 390,000 compounds, 0.24% hits | AID 1347120;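 also: plate controls were DMSO vehicle for no effect and reference control for full effect; nearly all actives have a fitted effect of over 55% in size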
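FUS-expressing yeast, raffinose-pregrown, induced in 2% galactose minimal medium at OD 0.005; compounds in a dilution series, 24hr at 30C. Growth restoration read as absorbance at 600 nm. CP55940 positive control, DMSO negative.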
Mito fusion act: blocks mitochondrial division or promotes mitochondrial fusion; 320,000 compounds, 0.23% hits; S. cerevisiae fusion-defective mutant growth rescue, CellTiterGlo 48 h; Potency, µM (series often up to 46.1 µM), for inactives: at the top dose growth rescue (activation), most hits filed as activators; also: % of control where 0% means no effect; nearly all actives have a fitted effect of over 45% in size
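S. cerevisiae fusion-defective temperature-sensitive mutants (e.g. fzo1-1, mgm1-5) grown 48 h at 37C in YPEG (ethanol/glycerol non-fermentable) medium with 23 nl compound per well; growth rescue read as CellTiterGlo luminescence.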
12-LOX inh: blocks human arachidonate 12S-lipoxygenase. Potency, µM (series often up to 108 µM), for inactives: top-dose activity change, negative = inhibition, actives largely listed as inhibitors. purified 12hLO, xylenol orange hydroperoxide absorbance. 580,000 compounds, 1.1% hits. AID 1671190; also: % is scaled to controls: 0 for no effect and ±100 for the full control effect
Target sequence (P18054 whole entry, looked up): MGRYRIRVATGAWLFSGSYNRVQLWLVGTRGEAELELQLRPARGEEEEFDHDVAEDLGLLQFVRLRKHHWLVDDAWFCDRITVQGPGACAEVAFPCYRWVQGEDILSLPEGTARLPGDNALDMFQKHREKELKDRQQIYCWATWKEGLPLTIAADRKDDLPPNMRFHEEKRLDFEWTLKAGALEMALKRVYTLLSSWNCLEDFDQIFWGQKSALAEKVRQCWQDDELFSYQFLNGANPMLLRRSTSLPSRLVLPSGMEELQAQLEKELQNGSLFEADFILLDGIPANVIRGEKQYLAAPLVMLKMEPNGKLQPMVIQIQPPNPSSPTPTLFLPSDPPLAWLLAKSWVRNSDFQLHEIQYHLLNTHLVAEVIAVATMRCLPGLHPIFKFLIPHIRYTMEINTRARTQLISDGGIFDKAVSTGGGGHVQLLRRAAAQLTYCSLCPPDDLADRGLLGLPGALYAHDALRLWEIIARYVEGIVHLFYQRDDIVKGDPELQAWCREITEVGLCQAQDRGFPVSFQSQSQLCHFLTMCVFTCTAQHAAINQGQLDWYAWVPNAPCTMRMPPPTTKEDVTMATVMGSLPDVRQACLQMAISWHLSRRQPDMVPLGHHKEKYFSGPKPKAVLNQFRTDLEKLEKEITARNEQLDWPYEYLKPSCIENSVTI
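Hydroperoxide product was detected by ferrous iron/xylenol orange as the 573 to 405 nm absorbance ratio. Arachidonic acid at 40 uM (final) was turned over for 30 min at room temperature by 150 nM human 12hLO, pH 7.0 Hepes buffer, after 15 min compound preincubation.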
Numbers without * were called inactive; i = inactive; ? = inconclusive; . = no result shown; [ ] = another dose, or the depositor's remark. Unless noted, calls follow the shape of the dose curve; as a rule, active = well fitted curve in the direction sought with a large enough effect; inconclusive = small, poorly fitted or top-dose-only effect, or another doubt; inactive = no such curve, though single readings can be large; an effect the other way counts as inactive or inconclusive. Potency is read from the fitted curve at half-maximal effect.

SMILES	gsp ag	gsp antagonist	FUS yeast rescue	Mito fusion act	12-LOX inh
Cc1ccc(NC(=O)CN2C(=O)S/C(=C\c3ccc(-c4cccc(C(=O)O)c4C)o3)C2=O)cc1	.	.	.	-1%	.
COC(=O)c1sc(NC(=O)C2CCCCC2C(=O)O)c(C(=O)OC)c1C (stereo not given)	14µM*	9%	i	4%	-5%
CCOc1ccc(NC(=O)COC(=O)c2sc3ccccc3c2Cl)cc1	.	.	.	.	13%
CC(=O)Nc1ccc(C=NNc2ccc([N+](=O)[O-])cc2S(=O)(=O)Nc2ccccc2C(=O)O)cc1	?	-8%	i	.	?
O=c1cc(CSc2ccc(Cl)cc2)[nH]c2[nH]n(-c3ccccc3)c(=O)c12	-3%[15.4 µM]	5%	i	1%	40µM*
O=C(/C=C/c1ccccc1)C1=C(O)C(=O)N(CCO)C1c1ccccc1[N+](=O)[O-] (stereo not given)	-7%[15.4 µM]	-2%	i	-2%	?
COc1cc(CNc2ncnc3c2ncn3[C@H]2CN(Cc3cccc4ccccc34)C[C@@H](CO)O2)cc(OC)c1OC	.	.	28µM*	.	4%
O=C(Nc1ccc(F)cc1)C(c1cc2ccccc2o1)N1CCN(C(=O)c2ccco2)CC1 (stereo not given)	.	.	22µM*	.	?
O=C1N=C(N2CCOCC2)S/C1=C/c1ccc(-c2ccc(F)cc2)o1	-8%	?	i	10%	-7%
c1ccc([C@@H]2CN(C3CCOCC3)C[C@H]2COc2cccnc2)nc1	.	.	.	.	248%
COCCN1C(=O)CO[C@H]2CN(S(C)(=O)=O)C[C@H]21	.	.	.	.	-1%[176 µM]
CN(C)c1ccc(C(=C2C=CC(=[N+](C)C)C=C2)c2ccccc2)cc1	.	.	.	.	0.32µM*
Cc1cccnc1CN1CCN(C(=O)c2cc(COc3ccc4ncccc4c3)on2)CC1	0%[15.4 µM]	32µM*	i	-2%	14%
O=C(Nc1cccc(C(F)(F)F)c1)c1ccc(C2Nc3ccccc3S(=O)(=O)N2)cc1 (stereo not given)	.	.	.	.	-26%
COc1ccc2nc(/C(C#N)=C\c3ccco3)[nH]c2c1	.	.	.	.	40µM*
N#Cc1ccc(C(C(=O)Nc2ccc3c(c2)OCCO3)n2c(=O)c(-c3ccco3)nc3ccccc32)cc1 (stereo not given)	.	.	6.3µM*	.	-21%
CCn1c(=S)[nH]c2nc3c(cc2c1=O)CCCC3	8.9µM*	16%	i	-7%	-18%
COc1ccc(-c2oc3ccc(N4CCOCC4)cc3c2/C=C/c2ccc(OC)c(OC)c2)cc1	.	-4%	13µM*	1%	-5%
CCOC(=O)C1(Cc2ccccc2C)CCCN(Cc2cn(CC(N)=O)c3ccccc23)C1 (stereo not given)	.	.	.	.	38%
CC1CCN(S(=O)(=O)N2CCCC(c3nncn3C)C2)CC1 (stereo not given)	.	.	.	.	-37%
S=C(NCCc1ccccc1)N/N=C/c1ccccc1Cl	19%	10%	i	?	40µM*
CCCC(=O)Nc1ccc2c(c1)c1ccccc1n2CC	2%	-2%	.	4%	-23%
CN(CC(=O)NCc1nc(-c2ccccc2Cl)no1)S(=O)(=O)c1ccc2ccccc2c1	.	.	.	.	-8%
O=C(c1ccc(F)cc1)N1CCC2(C1)C(=O)N(CCc1ccccc1)c1ccccc12 (stereo not given)	.	.	.	.	75%
CCOC(=O)C1=C(O)C(=O)NC(c2ccccc2)=C(OC2CCCCC2)C1	-10%[15.4 µM]	-3%	i	10µM*	-21%
SMILES	gsp ag	gsp antagonist	FUS yeast rescue	Mito fusion act	12-LOX inh
Cc1ccc(Cn2c(C(=O)O)c(CNCc3ccccc3Cl)c3ccc(C)cc32)cc1	.	.	i	.	-25%
COc1ccccc1CN(C)C(=O)c1cccc(S(=O)(=O)N2CCCc3ccccc32)c1	-14%	35µM*	.	17%	424%
O=C(Oc1ccccc1C(=O)Nc1ccccc1)c1ccccc1Br	3%	20%	i	16µM*	0%
COc1ccc(N=c2ssnc2Cl)cc1	-9%	?	i	-1%	.
O=C(NC(=S)NCc1ccco1)c1ccccc1	0%[15.4 µM]	7%	i	-3%	-13%
CC(C)(C)c1ccc(-c2cc(C[C@H]3CNCC[C@H]3CC(=O)NC3CCCCC3)no2)cc1	.	.	.	.	32µM*
